Compound activity from PubChem BioAssay.
The full list was thinned out, with hits kept by preference.
ROC1-CUL1 inh: blocks human RBX1-Cullin-1 di-ubiquitin formation; P62877+Q13616; in vitro K48 di-Ub FRET, acceptor:donor ratio, 45 min; inhibition, % at 10 µM; 140,000 tested, 0.6% active; in the data active = inhibition above about 25%
* marks the source's active call; other numbers are inactive results.

SMILES	ROC1-CUL1 inh
CCCC(=O)N(c1ccc2oc(C)c(C(C)=O)c2c1)S(=O)(=O)c1ccc(C)cc1C	-7.2
Cc1cc(CN2CC[C@@H](N3CCN(C)CC3)[C@H](O)C2)cc(C)c1O	4.5
COc1cc(/C=N/Nc2cc(N3CCN(C(=O)c4cc([N+](=O)[O-])c(N(C)C)cc4OC)CC3)ccc2[N+](=O)[O-])ccc1O	0.8
Cc1ccc(C)c(NC(=O)CCn2nc(C)c3c(C)n(-c4ccccc4)nc3c2=O)c1	33.7*
Nc1c([N+](=O)[O-])cc(F)c(N2CCSCC2)c1Br	0.8
CCOc1ccc(/C=C2/C(=O)NN(c3ccc(I)cc3)C2=O)cc1	-2.8
Cc1ncsc1C(=O)N1CCc2[nH]nc(COCc3ccccc3)c2C1	-1.3
Cc1ccc(S(=O)(=O)N=NC2CCSCC2)cc1	-0.7
O=C1Oc2ccccc2C(=O)C1C(c1cccc(O)c1)C1C(=O)Oc2ccccc2C1=O (stereo unspecified)	12.5
Cc1ccc(C(=O)C2C(=O)C(=O)N(c3cccc(C(F)(F)F)c3)C2c2ccccc2F)cc1 (stereo unspecified)	3.7
O=C(O)c1cccnc1SCc1c(F)c(F)c(F)c(F)c1F	12.6
CSc1nc2cc(S(=O)(=O)N3CCCc4ccccc43)ccc2s1	3.9
COC(=O)c1cccc(-c2ccc(/C=C3\C(=O)N(c4cccc(C(=O)O)c4)N=C3C(F)(F)F)o2)c1	95.2*
O=C(c1ccc(-c2ccco2)cc1)N1CCC2(CC1)CC2C(=O)N1CCN(c2ccccn2)CC1 (stereo unspecified)	2.7
CCOC(=O)C(C(C)=O)C1=C(Br)C(=O)C(=O)c2ccc(Br)cc21 (stereo unspecified)	48.2*
Cc1c(C(=O)Nc2cccc(F)c2)sc2nc(-c3cc4ccccc4oc3=O)[nH]c(=O)c12	4.9
CSCCC(=O)N1CCC(C2(c3cccnc3)NC(=O)N(CCc3cccs3)C2=O)CC1 (stereo unspecified)	12.0
CCOc1ccc(/C=N/NC(=O)c2cc(-c3ccc(C)o3)nc3ccccc23)cc1OC	1.0
COc1ccc(OCc2nn3c(-c4ccncc4)nnc3s2)cc1	-4.0
Cc1cccc(N2NC(=O)/C(=C/c3ccc(-c4ccc(Cl)c(C(=O)O)c4)o3)C2=O)c1	2.7
O=C1NN(c2cccc(Cl)c2)C(=O)/C1=C/c1cc(I)cc(I)c1O	1.2
O=C(C1Cc2ccccc2C1)N1CCC(Cn2cc(CCO)nn2)CC1	-2.3
CN1Cc2ccccc2C2CCc3ccccc3C21 (stereo unspecified)	0.6
CCN=C1CC=C(Br)C=C(C(=O)/C=C/c2cc(OC)ccc2OC)C1=O	54.7*
CCN(CC)C(=O)c1c(NC(=O)c2ccco2)sc2c1CCC(C(C)(C)C)C2 (stereo unspecified)	14.0
SMILES	ROC1-CUL1 inh
CCN1CC=C2C(C#N)C(=N)C(C#N)(C#N)C(c3ccc(SC)cc3)C2C1 (stereo unspecified)	67.9*
Fc1cccc(C2Nc3cccc4cccc(c34)N2)c1	-5.2
O=C1CCCN1c1ccc(NC2(c3ccccc3)C(=O)c3ccccc3C2=O)cc1	-1.0
Cc1ccc(N2C(=O)/C(=C/c3cccn3-c3cccc(C(=O)O)c3)C(=O)NC2=S)c(C)c1	97.5*
CCC(C)NS(=O)(=O)c1ccc2c(c1)Cc1cc(S(=O)(=O)NC(C)CC)ccc1-2 (stereo unspecified)	-1.5
CC(=O)NCCNC(=O)C1(N(C)Cc2ccccc2)Cc2ccccc2C1	-2.8
CC(C)(C)NC(=O)c1ccc2c(c1)C(=O)N(C1CCCCC1)C2=O	-0.3
CC1CCC(C(=O)OCC(=O)c2ccc(Br)cc2)C(C)C1 (stereo unspecified)	3.5
CCc1cc2c(cc1OC(C)=O)C(=O)c1ccccc1C2=O	10.1
COCc1cn(CC2CCN(C(=O)NCc3ccccc3F)CC2)nn1	-7.8
Oc1ccc(NCc2ccccc2OCc2ccc(Cl)cc2)cc1	6.7
Cc1ccccc1/C=C/C(=O)C1C=C(Br)C=C(Br)C(=O)C1=O (stereo unspecified)	53.7*
O=c1cc(-c2ccccc2)c2ccc(OC/C(=N/O)c3ccc(Cl)cc3)cc2o1	-7.4
CCCOc1ccc(C(=O)CC)cc1	3.0
N#CC1C(=N)Oc2n[nH]c(-c3ccc(Cl)cc3)c2C1c1ccc2ccccc2c1 (stereo unspecified)	-10.7
Cc1ccc(-c2nn3c(-c4ccc(C)cc4)nnc3c3ccccc23)cc1	3.2
CC1=C(C#N)c2nc(N)c(C#N)c(C)c2/C1=C\c1c[nH]c2ccccc12	-0.6
CC(=O)c1c(O)ccc2c1[C@@H]1OC(=O)C[C@@H]1O2	98.2*
CCCCN1C(=O)C(=O)N(c2ccccc2)C1=S	1.4
COc1ccc(S(=O)(=O)Nc2ccc(O)c3ccccc23)cc1	-6.1
O=C(NNC(=O)c1ccc2ccccc2c1O)c1ccc([N+](=O)[O-])cc1	6.8
O=C(O)CSc1cccnc1Sc1ccc(Cl)cc1	4.9
CC(C)c1ccc2c(c1)C(N1CCN(CCO)CC1)Cc1cc(F)ccc1S2 (stereo unspecified)	-3.7
CCOc1ccc(N=C2NC(=O)/C(=C/c3cc(Br)c(OC)c(OC)c3)S2)cc1	9.0
O=C(Cc1ccc(F)cc1)N1CCC(C2(c3ccccn3)NC(=O)N(CC3CCCO3)C2=O)CC1 (stereo unspecified)	8.4
